Screening data deposited in PubChem by National Center for Advancing Translational Sciences (NCATS).
Only some compounds are listed: those with a hit (about 1.8% of all), similar ones and a draw of the others.
KAT2A inh: qHTS Assay for Inhibitors of GCN5L2; GCN5L2 HAT assay, ThioGlo1 CoA-SH fluorescence; Histone acetyltransferase KAT2A (Homo sapiens), Q92830; Potency, µM (titrated, usually from 58.9 µM), usual class: inhibitors; 390,000 tested, 0.21% active
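Enzyme at 20nM final was mixed with library compounds for 15 min at room temperature. Peptide H3(1-25) at 75uM, acetyl-CoA at 70uM and ThioGlo1 at 50uM were then added. Plates were read immediately and after 20 min (Ex340nm/Em540nm).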
VDR inh: Inhibitors of the vitamin D receptor (VDR): qHTS | Vitamin D3 receptor (Homo sapiens), P11473 | VDR-SRC2-3 peptide fluorescence polarization, 2 h | Potency, µM, hits mostly inhibitors | 400,000 tested, 0.93% active | AID 504847, 2011
Target sequence (P11473 whole entry, looked up): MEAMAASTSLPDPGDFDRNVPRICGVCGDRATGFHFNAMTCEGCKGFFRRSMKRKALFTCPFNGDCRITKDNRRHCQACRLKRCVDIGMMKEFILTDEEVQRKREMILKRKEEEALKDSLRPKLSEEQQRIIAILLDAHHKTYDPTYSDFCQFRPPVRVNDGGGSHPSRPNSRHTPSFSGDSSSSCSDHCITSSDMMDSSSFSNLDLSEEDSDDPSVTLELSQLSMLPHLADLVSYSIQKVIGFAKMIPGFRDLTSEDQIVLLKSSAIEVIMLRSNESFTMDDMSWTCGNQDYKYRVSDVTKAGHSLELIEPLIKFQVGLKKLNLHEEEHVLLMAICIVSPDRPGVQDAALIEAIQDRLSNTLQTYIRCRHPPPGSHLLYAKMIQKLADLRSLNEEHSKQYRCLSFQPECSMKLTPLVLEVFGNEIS
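FP read-out; VDR + SRC2-3 coactivator peptide; 23 nl compound by pintool; 2 h RT incubation; reagents held at 4 deg C, protected from light.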
TrxR1 substrate: qHTS Assay for Substrates of Mammalian Selenoprotein Thioredoxin Reductase 1 (TrxR1): qHTS. Thioredoxin reductase 1, cytoplasmic (Rattus norvegicus), O89049. purified TrxR1 substrate turnover, NADPH consumption readout. Potency, µM (top dose mostly 114 µM). AID 588456, 2011. 390,000 tested, 0.01% active; also: nearly all actives have a fitted effect of over 50% in size
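Rat TrxR1, dispensed at 90 nM, was prereduced with 400 uM NADPH (final) for 5 min at ~22 deg C, then incubated with compound 15 min before 400 uM selenite. A first-read NADPH fluorescence drop versus no-compound background flagged substrates.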
rTrxR1 inhibitor: qHTS Assay for Inhibitors of Mammalian Selenoprotein Thioredoxin Reductase 1 (TrxR1): qHTS | AID 588453, 2011 | 390,000 tested, 1% active | Potency, µM (highest dose often 114 µM), usual class: inhibitors | Thioredoxin reductase 1, cytoplasmic (Rattus norvegicus), O89049 | recombinant rTrxR1, NADPH fluorescence consumption, selenite substrate; also: nearly all actives have a fitted effect of over 65% in size
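Rat TrxR1 (90 nM in the dispensed reagent) was pre-reduced with 400 uM NADPH for 5 min at room temperature, then incubated with compound for 15 min. After 400 uM selenite was added, NADPH fluorescence (Ex 340/Em 450 nm) was followed for 8 min.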
USP1 UbRho: Inhibitors of USP1/UAF1: Hit Validation in Primary Assay; shares compounds with VDR inh; Ub-Rhodamine cleavage, fluorescence kinetic read; Potency, µM (doses to about 56.8 µM), actives largely listed as inhibitors; 50 tested, 50% active; AID 540327, 2011
VDR inh confirm: qHTS for Inhibitors of the vitamin D receptor (VDR): Hit Validation in Primary Screen. shares compounds with VDR inh. VDR-coactivator inhibition assay, qHTS confirmation. Potency, µM, hits mostly inhibitors. 840 tested, 89% active
VDR FP fluor: qHTS for Inhibitors of the vitamin D receptor (VDR): Hit Validation using a Fluorescein Assay. VDR-coactivator binding, fluorescein fluorescence polarization. Potency, µM (doses to about 57.1 µM), hits mostly inhibitors. shares compounds with VDR inh. AID 602200, 2012. 840 tested, 48% active
VDR bla: qHTS for Inhibitors of the vitamin D receptor (VDR): Hit Validation using a Beta-Lactamase Assay | shares compounds with VDR inh | AID 602202, 2012 | Potency, µM (top dose mostly 46.1 µM), hits mostly inhibitors | VDR beta-lactamase reporter cells, FRET ratio; cells co-treated with VDR agonist LG190178 | 840 tested, 23% active
VDR cytotox: qHTS for Inhibitors of the vitamin D receptor (VDR): Hit Validation using a Cytotoxicity Assay; AID 602204, 2012; cytotoxicity counter-screen, cell viability, qHTS; shares compounds with VDR inh; Potency, µM (doses to about 48.3 µM), hits mostly cytotoxic; 840 tested, 18% active; also: nearly all actives have a fitted effect of over 75% in size
Hits are given with their value; . = inactive; ? = inconclusive; / = not tested or not shown; ! = a repeat was not active; [ ] = another dose, or the depositor's remark. Calls follow the shape of the dose curve; as a rule, active = well fitted curve in the direction sought with a large enough effect; inconclusive = small, poorly fitted or top-dose-only effect, or another doubt; inactive = no such curve, though single readings can be large; an effect the other way counts as inactive or inconclusive.

SMILES	KAT2A inh	VDR inh	TrxR1 substrate	rTrxR1 inhibitor	VDR inh confirm	VDR FP fluor	VDR bla	VDR cytotox	others
O=C(Nc1nc2ccc(F)cc2s1)c1nc(S(=O)(=O)Cc2ccccc2F)ncc1Cl	.	?	.	?	/	/	/	/
CN(C)c1ccc(-c2cc(NCc3cccnc3)ncn2)cc1	.	.	/	/	/	/	/	/
O=C(CCS(=O)(=O)c1nc(-c2cccs2)cc(C(F)(F)F)n1)Nc1ccc(Br)cc1	.	14.1µM	.[2.29 µM]	.	3.55	3.98µM	?	?
O=C(O)CN1C(=O)/C(=C\c2cc(Br)ccc2OCc2ccc(Cl)cc2Cl)SC1=S	?	44.7µM	.	.	16.8	17.8µM	.	?
CC1=NOC(=O)/C1=C\c1ccc(-c2ccc(Br)cc2)o1	?	?	.	.	3.2	?	.	.
c1ccc(CCc2nn3c(Cn4nnc5ccccc54)nnc3s2)cc1	.	?	.	.	/	/	/	/
O=[N+]([O-])c1ccc2c(c1)S(=O)(=O)C=C2	?	13µM	.	2.1µM	22	?	3.7µM	6µM
O=[N+]([O-])/C=C/c1cn(Cc2ccc(F)cc2)c2ccccc12	.	20µM	.	.	6.7	?	21µM	?
c1ccc(CCc2nn3c(Cn4cnc5ccccc54)nnc3s2)cc1	.	?	.	.	22	20µM	.	.
Nc1cc(Cl)ccc1N1CCCCC1	.	.	.	.	/	/	/	/
Cc1nc2sccn2c(=O)c1CCN1CCC(=C(c2ccc(F)cc2)c2ccc(F)cc2)CC1	?	79µM!	.	.	/	/	/	/	USP1 UbRho=?
C=CCSc1nc2sc3c(c2c(=O)n1CC)CCc1ccccc1-3	.	25µM	.	?	2.7	?	.	.
CCCN1CCC(=O)N(CCC#N)CC1	/	/	.	.	/	/	/	/
O=C(CCS(=O)(=O)c1nc(-c2ccc3c(c2)OCO3)cc(C(F)(F)F)n1)Nc1ccc(F)cc1F	.	39.8µM	.	?	11.2	14.1µM	?	.
CCOc1cc(/C=C2\N=C(C)OC2=O)cc(Br)c1OCC(=O)OC	.	20µM	.	?	11	?	.	.
COc1cccc(C(=O)Nc2ccc(NC(C)=O)cc2)c1	.	.	.	.	/	/	/	/
COc1cc2c(NC3CCN(C)CC3)nc(N3CCCN(C)CC3)nc2cc1OCCCCCCN(C)C	/	/	.	?	/	/	/	/
C=C(C)[C@@H]1C2=CC(C(=O)OC)=C(C[C@@H](C(=C)C)[C@H]3O[C@H]3C3=C[C@H]1OC3=O)O2	/	20µM	.	11µM	7.1	14µM	?	17µM
COc1ccccc1C1CC(c2cccs2)=Nc2ccccc2S1 (configuration not stated)	.	.	.	.	/	/	/	/
CCCCCCCCCCCCCCCC[n+]1ccc(C)c2ccccc21	/	/	.	?	/	/	/	/
CCOc1ccc(/C=C/C(=O)c2c(O)cc(C)oc2=O)cc1	.	?	.	.	16	25µM	?	12µM
O=C(c1ccc2c(c1)OCO2)c1cn(Cc2ccc(Cl)cc2)c2ccc(F)cc2c1=O	.	.	.	.	/	/	/	/
CCOc1ccc(Cl)cc1/C=C1/C(=O)ON=C1C	.	?	.	?	8.9	3.5µM	.	.
C=C1C=C(C(F)F)n2ncc(C(=O)NCc3ccccc3)c2N1	/	/	.	.	/	/	/	/
COc1cc2c(NC3CCN(C(C)C)CC3)nc(N3CCCN(C)CC3)nc2cc1OCCOCCN(C)C	/	/	.	?	/	/	/	/
SMILES	KAT2A inh	VDR inh	TrxR1 substrate	rTrxR1 inhibitor	VDR inh confirm	VDR FP fluor	VDR bla	VDR cytotox	others
CCOC(=O)c1cn(-c2ccc(F)c(F)c2F)c2c(F)c(F)c(F)cc2c1=O	.	.	.	.	/	/	/	/
Cc1ccc(C(=O)/C=C/c2ccc3ncccc3c2)cc1	?	22µM	.	?	12	?	?	?
Cc1cc(C(Br)(Br)Br)nc2ccccc12	/	/	.	3.2µM	14	14µM	13µM	17µM
O=S(=O)(Cc1ccccc1)N1CCN(c2nc(-c3cccs3)nc3ccccc23)CC1	/	.	.	.	/	/	/	/
Nc1nc(-c2ccc3c(c2)CCCC3)c(CC(=O)O)s1	.	.	.	.	/	/	/	/
O=c1cc(CO)oc(C(Nc2ccccn2)c2ccsc2)c1O (configuration not stated)	.	/	/	/	/	/	/	/
COc1ccccc1NS(=O)(=O)c1cccc(C(=O)N/N=C/c2ccc3c(c2)OCCO3)c1	.	.	.	.	/	/	/	/
CN(CCO)c1cc(Sc2nc3ccccc3s2)c2nonc2c1[N+](=O)[O-]	.	25.1µM	.	0.355µM	6.7	3.55µM	?	3.16µM
CS(=O)(=O)c1ncc(Cl)c(C(=O)N(Cc2ccc(Cl)cc2)Cc2ccco2)n1	.	25µM	.	0.71µM	2.8	3.5µM	16µM	19µM
CCCCCCCCCC(=O)O	.	.	.	.	/	/	/	/
Cc1cc(O)c(C(=O)/C=C/c2ccc(C(C)C)cc2)c(=O)o1	.	?	.	.	6.3	?	?	.
COCC(C)Nc1ncnc2c1cnn2-c1ccc(C)c(C)c1 (configuration not stated)	.	.	.	.	/	/	/	/
O=C(N/N=C\c1ccco1)c1cncc(Br)c1	.	/	/	/	/	/	/	/
Cc1ccccc1/C=C/C(=O)c1ccc([N+](=O)[O-])o1	.	7.9µM	.	3.5µM	6	3.2µM	8.2µM	21µM
CCOc1ccc(C2C(C#N)=C(N)Oc3nc[nH]c(=O)c32)cc1OC (configuration not stated)	.	.	.	.	/	/	/	/
COc1cccc(C(=O)C(C#N)=C(SC)SC)c1	.	40µM	.	20µM	11	?	?	13µM
Cc1nc(Nc2ncc(C(=O)Nc3c(C)cccc3Cl)s2)cc(N2CCN(CCO)CC2)n1	.	.	.	.	/	/	/	/
COc1ccccc1CNc1cc(-c2ccoc2)ncn1	.	16µM	/	/	?	.	.	.
